Measurements reported in PubChem BioAssay.

Assay: basal RPMI8226 mitochondrial membrane potential changes, profiling panel, cell-based, JC-1 fluorescence, 24 h, 100 nL compound (AID 1169)
Conditions: RPMI8226 myeloma, JC-1 mitochondrial potential fluorescence, higher = more signal
Note: test concentration not given here.

Row | SMILES | z-score
1 | O=C(N1CCCCC1)[C@]1(Cc2ccccc2)N=C(c2ccc(OCCCO)cc2)O[C@@H]1c1ccccc1 | -1.26
2 | CCOC(=O)[C@H]1C/C=C/C[C@H](C(=O)OCC)C(=O)O[C@H]2[C@@H](OC)O[C@H](CO)[C@@H](OC(=O)c3c(OC)cccc3OC)[C@@H]2OC1=O | -0.999
3 | C=C(CCCC)/C(=C/C[C@H](OC(=O)c1ccncc1)c1ccccc1OCCO)c1cnc2ccccc2c1 | -0.716
4 | CCN(CC)c1ccc(N2CC=CC34O[C@@H]5C=CCCOC(=O)C5[C@H]3C(=O)N(CCCCCCO)[C@@H]4C2=O)cc1 (some centres not stated) | -0.197
5 | COC(=O)[C@@]1(Cc2ccc(OC)cc2)[C@H]2c3cc(C(=O)N4CCCC4)n(CCN4CNCC4=O)c3C[C@H]2CN1C(=O)c1ccccc1 | -0.429
6 | CCC(CC)C(O)C1C=CC2C(=O)NC(=O)C2N1Nc1ccccn1 (configuration not stated) | -0.07
7 | O=C(CS)NCCCCCCNC(=O)[C@@H]1C[C@@H]2C(=O)NCC(=O)N2[C@@H]1c1cccc(OCCO)c1 | 0.116

Assay: basal MM1S mitochondrial membrane potential changes, profiling panel, cell-based, JC-1 fluorescence, 24 h, 100 nL compound (AID 1170)
Conditions: higher = more signal

Row | SMILES | z-score
8 | COCC(=C=CC[C@@H](O)c1cccc(OCCO)c1)C[C@@H](O)c1ccccn1 | -0.0149
9 | C[C@@]1([C@@H](NC(=O)c2ccc(-c3ccccc3)cc2)c2ccc(Cl)cc2)C[C@H]1C1CCCCC1 | -2.73
10 | CCc1cccc(NC(=O)O[C@H]2[C@H](OC(=O)Nc3ccccc3-c3ccccc3)[C@@H](OC(=O)Nc3ccccc3-c3ccccc3)[C@@H](OC)O[C@@H]2CO)c1 | -1.91
11 | C=C[C@H](CO[Si](CC)(CC)CC)N(Cc1ccc(OC(C)=O)c(OC)c1)S(=O)(=O)c1ccc(Br)cc1 | -1.84
12 | C[C@H]1NC(=O)[C@@]23C(=O)N[C@@H](Cc4ccccc4)C2[C@H](C)[C@@]2(C)O[C@H]2C3/C=C/C/C=C\CNC(=O)[C@@H]2CCCN2C1=O (some centres not stated) | -0.507
13 | CCS[C@H]1[C@@H](C(=O)O)[C@H](c2ccc(C)cc2)N(S(=O)(=O)c2ccc(C)cc2)[C@@H]1CC | -1.88
14 | COCCOC(=O)N1C(=O)[C@@]2(c3ccccc31)[C@H](C(=O)N1CCc3cc(OC)c(OC)cc3C1)[C@H]1C(=O)O[C@H](c3ccccc3)[C@H](c3ccccc3)N1[C@@H]2c1ccc(OCCO)cc1 | -0.483
15 | [N-]=[N+]=Nc1ccccc1[C@H]1OC(c2ccc(OCCCO)cc2)=N[C@@]1(CCS(=O)(=O)c1ccccc1)C(=O)NCC(O)CO (some centres not stated) | -0.0714
16 | [N-]=[N+]=NCc1ccccc1[C@@H]1OC(c2ccc(OCCCO)cc2)=N[C@]1(Cc1ccccc1)C(N)=O | -1.1
17 | C=C(CCCC)C(=O)CC[C@@H](OC(=O)c1ccccc1-c1ccccc1C(=O)O)c1ccc(OCCO)cc1 | -0.137
18 | O=C(CS)NCCCCCCNC(=O)[C@@H]1C[C@@H]2C(=O)N[C@@H](Cc3ccccc3)C(=O)N2[C@@H]1c1cccc(OCCO)c1 | -0.143
19 | CC(C)C(O)C1C=CC2C(=O)N(c3ccccc3)C(=O)C2N1Nc1ccc([N+](=O)[O-])cc1 (configuration not stated) | -1.07
20 | CC(C)N1C(=O)[C@@]2(Cc3ccccc31)c1ccccc1C(=O)N(Cc1ccccc1Cl)[C@H]2c1ccc(CO)cc1 | -1.76
21 | C=CCC(OC(C)=O)[C@@H]1[C@@H](N(Cc2cc3ccccc3o2)C(=O)c2cccc3ccccc23)c2cc(OCCCO)ccc2N1C(=O)c1ccc(-c2ccccc2)cc1 (some centres not stated) | 0.955
22 | C=CCC(OC(C)=O)[C@@H]1[C@@H](N(Cc2ccc(-c3ccccc3)cc2)C(=O)Cc2ccc(OC)cc2)c2cc(OCCCO)ccc2N1C(=O)Cc1ccc2ccccc2c1 (some centres not stated) | 0.338
23 | Cc1ccc(S[C@]2(C(=O)O)CC(=O)N(C(C)C)[C@@H]2c2ccc(CO)cc2I)cc1 | -0.56
24 | O=C1O[C@@H](c2ccccc2)[C@@H](c2ccccc2)N2[C@@H](c3ccccc3OCCO)[C@]3(C(=O)Nc4ccc(C#CC5=CCCCC5)cc43)[C@@H](C(=O)N3CCCCCCC3)[C@H]12 | -1.75
25 | O=C1OCCC/C=C\[C@H]2OC34C=CCN(Cc5ccccc5)C(=O)[C@H]3N(CCCO)C(=O)[C@@H]4C12 (some centres not stated) | 1.44

Row | SMILES | z-score
26 | COC(=O)[C@@]1(Cc2ccc(OC)cc2)[C@H]2c3cc(C(=O)N(C)C)n(Cc4ccc(S(C)(=O)=O)cc4)c3C[C@H]2CN1C(=O)c1ccccc1 | -1.11
27 | CC(C)C[C@@H]1NC(=O)[C@H](C(C)C)NC(=O)[C@@]23C(=O)N[C@@H](Cc4ccccc4)C2[C@H](C)[C@@]2(C)O[C@H]2C3/C=C/CC/C=C/CNC1=O (some centres not stated) | 1.72
28 | COCCOC(=O)N1C(=O)[C@@]2(c3ccccc31)[C@H](c1ccc(O)cc1)N1[C@H](c3ccccc3)[C@H](c3ccccc3)OC(=O)[C@H]1[C@@H]2C(=O)Nc1nc2ccccc2s1 | -1.21
29 | CC(C)OC(=O)C=C1C[C@@H](c2ccccn2)O[C@@H](c2ccccn2)O1 | -0.816
30 | COC(=O)[C@@]1(Cc2ccc(F)cc2)[C@H]2c3cc(C(=O)N(C)C)n(Cc4ccc(Cl)c(C(F)(F)F)c4)c3C[C@H]2CN1C(=O)c1ccccc1 | -1.54
31 | CC(C)(C)OC(=O)CC[C@]1(C(=O)N2CCOCC2)N=C(c2ccc(OCCCO)cc2)O[C@H]1c1ccccc1N=[N+]=[N-] | 0.103
32 | C=C(C(=O)CC[C@@H](OC(=O)c1cccnc1)c1ccccc1OCCO)C(C)C | -1.07
33 | NCCCCCCNC(=O)[C@@H]1C[C@@H]2C(=O)NCC(=O)N2[C@@H]1c1ccc(O)cc1 | -0.365
34 | CCCCCCc1nc(-c2cc(C)c(OC)c(C)c2)cc2c1[Si](C(C)C)(C(C)C)OC2 | -0.288
35 | C=CCOC(=O)[C@@H]1[C@H]2C(=O)O[C@H](c3ccccc3)[C@H](c3ccccc3)N2[C@H](c2ccc(OCCOC(=O)[C@H]3C[C@H]4C(=O)N5CCC[C@H]5C(=O)N4[C@H]3c3ccc(O)cc3)cc2)[C@@]12C(=O)Nc1ccc(I)cc12 | -1.27
36 | O=C(N1CCCCC1)[C@]1(Cc2ccccc2)N=C(c2ccc(OCCCO)cc2)O[C@@H]1c1ccccc1 | -2.03
37 | CCOC(=O)[C@H]1C/C=C/C[C@H](C(=O)OCC)C(=O)O[C@H]2[C@@H](OC)O[C@H](CO)[C@@H](OC(=O)c3c(OC)cccc3OC)[C@@H]2OC1=O | -1.96
38 | C=C(CCCC)/C(=C/C[C@H](OC(=O)c1ccncc1)c1ccccc1OCCO)c1cnc2ccccc2c1 | -0.705
39 | CCN(CC)c1ccc(N2CC=CC34O[C@@H]5C=CCCOC(=O)C5[C@H]3C(=O)N(CCCCCCO)[C@@H]4C2=O)cc1 (some centres not stated) | -0.585
40 | COC(=O)[C@@]1(Cc2ccc(OC)cc2)[C@H]2c3cc(C(=O)N4CCCC4)n(CCN4CNCC4=O)c3C[C@H]2CN1C(=O)c1ccccc1 | -0.162
41 | CCC(CC)C(O)C1C=CC2C(=O)NC(=O)C2N1Nc1ccccn1 (configuration not stated) | -0.138
42 | O=C(CS)NCCCCCCNC(=O)[C@@H]1C[C@@H]2C(=O)NCC(=O)N2[C@@H]1c1cccc(OCCO)c1 | -0.502
